Consider 31 sequences from paper PMC10812921, “Transcriptional Coactivator BOB1 (OBF1, OCA-B) Modulates the Specificity of DNA Recognition by the POU-Domain Factors OCT1 and OCT2 in a Monomeric Configuration”.

One assay addresses POU1 (OCT1 POU domain) (human, UniProt P14859 260-458). As to the kind of experiment: EMSA-SELEX-seq; no BOB1; 20 mM Tris-HCl pH 7.6, 140 mM NaCl, 10% glycerol, 0.5 mM EDTA, 0.05% Triton X-100, 0.1 mg/mL BSA, 0.1 mg/mL poly(dI-dC), 5 mM DTT, room temperature, 20 min; high values mean tight binding. The settings on record: protein: recombinant; dsDNA, one strand shown. Put shortly: (§1)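 After expression in E. coli BL21, tagged POU-domain proteins were purified under denaturing conditions and then renatured. Each binding reaction held 30 ng protein and 300 ng of a PCR-amplified double-stranded random 35-nt library in 20 μL Tris–HCl pH 7.6 binding buffer, with or without 28 ng coactivator protein, for 20 min at RT. Bands holding complexes were cut from native 6% PAGE, eluted and PCR-amplified across four rounds, and the output was Illumina-sequenced. The value given for binding preference is the share, in percent, of sequenced 8-mers fitting a motif pattern.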

The next assay concerns the target T1, POU2 (OCT2 POU domain) (human, UniProt P09086 175-386).
T1 sequence: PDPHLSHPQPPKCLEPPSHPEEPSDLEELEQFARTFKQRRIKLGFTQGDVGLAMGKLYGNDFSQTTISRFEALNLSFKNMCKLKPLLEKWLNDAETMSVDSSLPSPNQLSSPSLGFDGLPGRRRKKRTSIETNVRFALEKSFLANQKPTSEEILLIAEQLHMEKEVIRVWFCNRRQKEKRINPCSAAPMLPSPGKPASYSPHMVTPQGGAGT
The description is as above. The settings on record: protein: recombinant; dsDNA, one strand shown. Put shortly:
as §1

Assay [1] concerns the target POU1 (OCT1 POU domain);BOB1 (OBF1, OCA-B) (human;human, UniProt P14859;Q16633 260-458;1-256, |). As to the kind of experiment: EMSA-SELEX-seq; with BOB1 (ternary complex band); 20 mM Tris-HCl pH 7.6, 140 mM NaCl, 10% glycerol, 0.5 mM EDTA, 0.05% Triton X-100, 0.1 mg/mL BSA, 0.1 mg/mL poly(dI-dC), 5 mM DTT, room temperature, 20 min; high values mean tight binding. The settings on record: protein: recombinant;recombinant; copies: 1;1; dsDNA, one strand shown. Put shortly:
as §1

Assay [2] has as its target T2, POU2 (OCT2 POU domain);BOB1 (OBF1, OCA-B) (human;human, UniProt P09086;Q16633 175-386;1-256, |).
T2 sequence 1: T1 sequence
T2 sequence 2: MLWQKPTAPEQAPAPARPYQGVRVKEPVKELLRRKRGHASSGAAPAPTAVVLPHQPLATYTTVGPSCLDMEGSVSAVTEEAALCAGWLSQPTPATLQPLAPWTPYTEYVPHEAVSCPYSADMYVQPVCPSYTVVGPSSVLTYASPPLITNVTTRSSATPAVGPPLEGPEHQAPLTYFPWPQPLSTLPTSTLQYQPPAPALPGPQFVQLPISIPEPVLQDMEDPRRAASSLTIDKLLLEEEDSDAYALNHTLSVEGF
The assay is described as above. The settings on record: protein: recombinant;recombinant; copies: 1;1; dsDNA, one strand shown. Put shortly: as §1

Chain of POU1 (OCT1 POU domain) (P14859 260-458): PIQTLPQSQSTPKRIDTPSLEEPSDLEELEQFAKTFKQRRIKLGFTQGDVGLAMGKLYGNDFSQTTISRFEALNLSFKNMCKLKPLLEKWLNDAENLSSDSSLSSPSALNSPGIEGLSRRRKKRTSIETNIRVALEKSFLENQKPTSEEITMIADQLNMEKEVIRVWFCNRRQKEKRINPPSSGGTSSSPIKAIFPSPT

Regarding ATTGGAAA, the binding signal was 0.0927 % of ANNNNAAN 8-mers with POU1 (OCT1 POU domain), 0.0794 % of ANNNNAAN 8-mers in the assay with POU2 (OCT2 POU domain), 0.11 % of ANNNNAAN 8-mers in assay [1] and 0.0735 % of ANNNNAAN 8-mers in assay [2].
In the case of ATACGAAA, the binding signal was 0.0698 % of ANNNNAAN 8-mers in the assay with POU1 (OCT1 POU domain), 0.0777 % of ANNNNAAN 8-mers with POU2 (OCT2 POU domain), 0.0698 % of ANNNNAAN 8-mers in assay [1] and 0.0693 % of ANNNNAAN 8-mers in assay [2].
On to AGGGTAAG, for which the binding signal with POU1 (OCT1 POU domain) is 0.0503 % of ANNNNAAN 8-mers; with POU2 (OCT2 POU domain), 0.0541 % of ANNNNAAN 8-mers; in assay [1], 0.0531 % of ANNNNAAN 8-mers; in assay [2], 0.0776 % of ANNNNAAN 8-mers.
As to ACAATAAC, the binding signal is 0.0248 % of ANNNNAAN 8-mers with POU1 (OCT1 POU domain), 0.0259 % of ANNNNAAN 8-mers with POU2 (OCT2 POU domain), 0.0211 % of ANNNNAAN 8-mers in assay [1] and 0.0248 % of ANNNNAAN 8-mers in assay [2].
AGGGAAAA: the binding signal is 0.205 % of ANNNNAAN 8-mers in the assay with POU1 (OCT1 POU domain), 0.119 % of ANNNNAAN 8-mers in the assay with POU2 (OCT2 POU domain), 0.28 % of ANNNNAAN 8-mers in assay [1] and 0.119 % of ANNNNAAN 8-mers in assay [2].
For ATCATAAC, the binding signal is 0.0324 % of ANNNNAAN 8-mers with POU1 (OCT1 POU domain), 0.0374 % of ANNNNAAN 8-mers with POU2 (OCT2 POU domain), 0.023 % of ANNNNAAN 8-mers in assay [1] and 0.0322 % of ANNNNAAN 8-mers in assay [2].
For ATTGCAAA the same measures were 0.202 % of ANNNNAAN 8-mers, 0.167 % of ANNNNAAN 8-mers, 0.322 % of ANNNNAAN 8-mers and 0.324 % of ANNNNAAN 8-mers.
With AAGGTAAA, the binding signal with POU1 (OCT1 POU domain) is 0.108 % of ANNNNAAN 8-mers; with POU2 (OCT2 POU domain), 0.109 % of ANNNNAAN 8-mers; in assay [1], 0.144 % of ANNNNAAN 8-mers; in assay [2], 0.0933 % of ANNNNAAN 8-mers.
Consider ACCCAAAT, for which the binding signal in the assay with POU1 (OCT1 POU domain) was 0.0477 % of ANNNNAAN 8-mers; with POU2 (OCT2 POU domain) it was 0.0391 % of ANNNNAAN 8-mers; in assay [1] it was 0.0753 % of ANNNNAAN 8-mers; in assay [2], 0.0355 % of ANNNNAAN 8-mers.
ATCGGAAT: the binding signal with POU1 (OCT1 POU domain) is 0.0717 % of ANNNNAAN 8-mers; in the assay with POU2 (OCT2 POU domain), 0.0869 % of ANNNNAAN 8-mers; in assay [1], 0.0581 % of ANNNNAAN 8-mers; in assay [2], 0.0768 % of ANNNNAAN 8-mers.
In the case of AGGACAAA, the binding signal with POU1 (OCT1 POU domain) is 0.045 % of ANNNNAAN 8-mers; with POU2 (OCT2 POU domain), 0.046 % of ANNNNAAN 8-mers; in assay [1] it was 0.0453 % of ANNNNAAN 8-mers; in assay [2] it was 0.0371 % of ANNNNAAN 8-mers.
ACTTGAAA: the binding signal with POU1 (OCT1 POU domain) is 0.0317 % of ANNNNAAN 8-mers; in the assay with POU2 (OCT2 POU domain), 0.042 % of ANNNNAAN 8-mers; in assay [1], 0.0433 % of ANNNNAAN 8-mers; in assay [2] it was 0.0371 % of ANNNNAAN 8-mers.
The corresponding values for AGCTTAAA are 0.037 % of ANNNNAAN 8-mers, 0.0437 % of ANNNNAAN 8-mers, 0.0258 % of ANNNNAAN 8-mers and 0.0421 % of ANNNNAAN 8-mers.
For AGAGCAAG the same measures were 0.0156 % of ANNNNAAN 8-mers, 0.0213 % of ANNNNAAN 8-mers, 0.0191 % of ANNNNAAN 8-mers and 0.0132 % of ANNNNAAN 8-mers.
For AATTTAAG, the binding signal was 0.15 % of ANNNNAAN 8-mers with POU1 (OCT1 POU domain), 0.142 % of ANNNNAAN 8-mers with POU2 (OCT2 POU domain), 0.144 % of ANNNNAAN 8-mers in assay [1] and 0.12 % of ANNNNAAN 8-mers in assay [2].
With ACTATAAG, the binding signal with POU1 (OCT1 POU domain) was 0.029 % of ANNNNAAN 8-mers; in the assay with POU2 (OCT2 POU domain), 0.0339 % of ANNNNAAN 8-mers; in assay [1], 0.03 % of ANNNNAAN 8-mers; in assay [2], 0.0314 % of ANNNNAAN 8-mers.
Turning to ATATGAAC, the binding signal with POU1 (OCT1 POU domain) was 0.0389 % of ANNNNAAN 8-mers; with POU2 (OCT2 POU domain), 0.0495 % of ANNNNAAN 8-mers; in assay [1], 0.03 % of ANNNNAAN 8-mers; in assay [2] it was 0.0528 % of ANNNNAAN 8-mers.
The corresponding values for ACCACAAA are 0.0141 % of ANNNNAAN 8-mers, 0.0196 % of ANNNNAAN 8-mers, 0.014 % of ANNNNAAN 8-mers and 0.0198 % of ANNNNAAN 8-mers.
Consider AAGAAAAG, for which the binding signal in the assay with POU1 (OCT1 POU domain) is 0.0732 % of ANNNNAAN 8-mers; in the assay with POU2 (OCT2 POU domain), 0.0633 % of ANNNNAAN 8-mers; in assay [1] it was 0.0905 % of ANNNNAAN 8-mers; in assay [2] it was 0.0652 % of ANNNNAAN 8-mers.
On to ACTGGAAC, for which the binding signal with POU1 (OCT1 POU domain) was 0.0168 % of ANNNNAAN 8-mers; with POU2 (OCT2 POU domain) it was 0.0207 % of ANNNNAAN 8-mers; in assay [1], 0.0183 % of ANNNNAAN 8-mers; in assay [2], 0.0206 % of ANNNNAAN 8-mers.
On to AGTGTAAA, for which the binding signal in the assay with POU1 (OCT1 POU domain) is 0.0576 % of ANNNNAAN 8-mers; with POU2 (OCT2 POU domain), 0.0667 % of ANNNNAAN 8-mers; in assay [1], 0.0687 % of ANNNNAAN 8-mers; in assay [2], 0.052 % of ANNNNAAN 8-mers.
The corresponding values for AATGGAAC are 0.0439 % of ANNNNAAN 8-mers, 0.0466 % of ANNNNAAN 8-mers, 0.0449 % of ANNNNAAN 8-mers and 0.0528 % of ANNNNAAN 8-mers.
Consider ACGTAAAT, for which the binding signal with POU1 (OCT1 POU domain) was 0.217 % of ANNNNAAN 8-mers; with POU2 (OCT2 POU domain), 0.172 % of ANNNNAAN 8-mers; in assay [1] it was 0.232 % of ANNNNAAN 8-mers; in assay [2], 0.147 % of ANNNNAAN 8-mers.
As to AGCGCAAT, the binding signal in the assay with POU1 (OCT1 POU domain) is 0.0278 % of ANNNNAAN 8-mers; with POU2 (OCT2 POU domain), 0.0368 % of ANNNNAAN 8-mers; in assay [1], 0.0258 % of ANNNNAAN 8-mers; in assay [2], 0.0297 % of ANNNNAAN 8-mers.
In the case of ACACCAAG, the binding signal was 0.0103 % of ANNNNAAN 8-mers with POU1 (OCT1 POU domain), 0.0178 % of ANNNNAAN 8-mers with POU2 (OCT2 POU domain), 0.0129 % of ANNNNAAN 8-mers in assay [1] and 0.0124 % of ANNNNAAN 8-mers in assay [2].
AAGGCAAG: the binding signal with POU1 (OCT1 POU domain) was 0.0328 % of ANNNNAAN 8-mers; with POU2 (OCT2 POU domain), 0.038 % of ANNNNAAN 8-mers; in assay [1], 0.0328 % of ANNNNAAN 8-mers; in assay [2] it was 0.0256 % of ANNNNAAN 8-mers.
As for AGTCCAAT, the binding signal with POU1 (OCT1 POU domain) was 0.0385 % of ANNNNAAN 8-mers; with POU2 (OCT2 POU domain), 0.0466 % of ANNNNAAN 8-mers; in assay [1], 0.0421 % of ANNNNAAN 8-mers; in assay [2], 0.0371 % of ANNNNAAN 8-mers.
For ACTTTAAG the same measures were 0.0336 % of ANNNNAAN 8-mers, 0.0299 % of ANNNNAAN 8-mers, 0.0332 % of ANNNNAAN 8-mers and 0.0322 % of ANNNNAAN 8-mers.
AGAAGAAA: the binding signal with POU1 (OCT1 POU domain) was 0.0507 % of ANNNNAAN 8-mers; with POU2 (OCT2 POU domain), 0.0685 % of ANNNNAAN 8-mers; in assay [1], 0.055 % of ANNNNAAN 8-mers; in assay [2] it was 0.0471 % of ANNNNAAN 8-mers.
Regarding ATCCCAAT, the binding signal is 0.0317 % of ANNNNAAN 8-mers in the assay with POU1 (OCT1 POU domain), 0.038 % of ANNNNAAN 8-mers with POU2 (OCT2 POU domain), 0.025 % of ANNNNAAN 8-mers in assay [1] and 0.033 % of ANNNNAAN 8-mers in assay [2].
Regarding ATTTAAAA, the binding signal with POU1 (OCT1 POU domain) was 0.303 % of ANNNNAAN 8-mers; with POU2 (OCT2 POU domain), 0.299 % of ANNNNAAN 8-mers; in assay [1], 0.178 % of ANNNNAAN 8-mers; in assay [2], 0.137 % of ANNNNAAN 8-mers.
